Experimental data: PubChem BioAssay AID1117319 (Southern Research Institute, 2015)
“And” between values parts separate entries of the source, which are not always exact repeats. Equal values may be shown once. The campaign covered roughly 260,000 compounds. About 1,500 (0.58%) were called active. Not shown: some 5% with an inconclusive outcome.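 Rule for the calls: active = inhibition above a set limit at one or more doses, reproduced on every date tested; inconclusive = results disagree between test dates, or hit never tested in dose response; inactive = the rest.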 Only a sample is shown. Results with a measured potency or affinity are listed apart.

Target: Virion infectivity factor (Human immunodeficiency virus type 1 group M subtype B (isolate BH10)) + Virion infectivity factor (Human immunodeficiency virus type 1 group M subtype B (isolate BRU/LAI)) + Virion infectivity factor (Human immunodeficiency virus type 1 group M subtype B (isolate PCV12)) + Virion infectivity factor (Human immunodeficiency virus type 1 group M subtype B (isolate HXB2)) + DNA dC->dU-editing enzyme APOBEC-3G (Homo sapiens) (UniProt P69720+P69721+P69722+P69723+Q9HC16)
Experiment: inhibitors of Vif binding to APOBEC3G peptide, primary screen, biochemical, TR-FRET, GST-Vif 1-94, biotin-A3G peptide, dose response retest (AID 1117319);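 note: Vif residues 1-94 fused to GST binding biotinylated APOBEC3G peptide 110-148; 0% = full assay without inhibitor and 100% = GST in place of GST-Vif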
Conditions: hits give high values

inhibition, inactive:
COc1ccc(OC)c(-c2nc(C(N)=O)c3[nH]c(=O)n(-c4ccc(F)cc4)c3n2)c1 -0.73%, NNC(=O)c1nc(-c2cccc(-n3cccc3)c2)no1 2.13%, CC(=O)Nc1ccc(C(=O)COC(=O)CCc2ccccc2)c(F)c1 -7.82%, FC(F)(F)c1cnc(-n2cc[nH]c2=S)c(Cl)c1 -3.85%, CCCCN=C1NC(=O)C(CC(=O)NCCc2ccc(OC)cc2)S1 (stereo unspecified) 21.5%, CCOc1ncccc1C(=O)NCCN1C(=O)S/C(=C/c2cccs2)C1=O 17.3%, Cc1nc(Nc2ccccc2)c2oc3ccc(Cl)cc3c2n1 -10.6%, Cc1ccc(NC(=O)c2cc(-c3ccc(C)o3)nc3ccccc23)cc1 20.7%, Cc1ccc(-c2cc(C(=O)Nc3ccccc3C)c3ccccc3n2)o1 0.87%, CCc1c(C(=O)OC)nnc2cc(C)nn12 -2.39%, COc1ccc(SCC(=O)Nc2ccc(N3CCN(C)CC3)c(F)c2)cc1 -1.67%, CNC(=O)COC(=O)c1[nH]c(C)c(C(C)=O)c1C 1.68%, CC(=O)c1c(C)[nH]c(C(=O)OCC(=O)NCC(C)C)c1C -6.38%, CCOC(=O)c1c(C)[nH]c(C(=O)OCC(=O)N2CCN(S(=O)(=O)c3ccc(C)cc3C)CC2)c1C -6.76%, Cc1[nH]ccc(=O)c1Oc1ncc(C(F)(F)F)cc1Cl -2.35%, Cc1ccc(-c2nn(Cc3ccccc3)cc2/C=C/C(=O)O)cc1C -3.26%, COc1ccc(OC)c(C(c2nnnn2C2CCCC2)N2CCN(c3ccccc3F)CC2)c1 (stereo unspecified) -6.38% and 2.54%, COc1ccc(C)cc1NC(=O)C(C)N(c1ccc(C)cc1)S(C)(=O)=O (stereo unspecified) -0.78%, CCC(CC)C(=O)N1CC(=O)Nc2ccc(F)cc2C1c1ccccc1 (stereo unspecified) -0.74%, N=C1S/C(=C\c2cccc3ccccc23)C(=O)N1c1ccc(F)cc1 -3.83%, COc1cc(/C=C2\SC(=N)N(c3ccc4c(c3)OCO4)C2=O)cc(OC)c1O 2.68%, COc1cccc(/C=C2\SC(=S)N(c3cccnc3)C2=O)c1OC -3.12%, CC(/C=C1\SC(=S)N(CC(=O)N2CCN(c3ccccc3)CC2)C1=O)=C\c1ccccc1 25.6%, O=C(O)CN1C(=O)/C(=C\C(Br)=C\c2ccccc2)SC1=S 8.8%, O=C1/C(=C\c2ccc(O)cc2)SC(=S)N1c1cccnc1 1.44%, Cc1ccc(N2C(=O)/C(=C/c3ccco3)SC2=S)cc1 -7.25%, COc1ccc(CCN2C(=O)/C(=C\c3ccco3)SC2=S)cc1OC 0.31%, C[C@H](O)[C@@H]1C(=O)N2CCc3ccc(N4CCOCC4)cc3[C@@H]2C[C@@H]1N(C)S(=O)(=O)c1ccccc1 -8.52%, CN1C(=O)C(N=Nc2ccccc2C(=O)O)N(C)C1=S (stereo unspecified) 30.3%, Cc1ccc(SCC(=O)N(C)CC(=O)Nc2cccc(F)c2)cc1 0.72%, COc1cccc(-n2c(SC)nnc2-c2cnccn2)c1 -0.18%, CCN(CC(=O)Nc1cc(Cl)ccc1C)C(=O)c1ccc2c(=O)n3c(nc2c1)CCC3 2.7%, CN(C)Cc1cn(CCC(=O)O)c2ccccc12 -3.96%, O=C1OC/C(=C(/O)c2ccc(Cl)cc2)C1=O -8.18%, O=C1/C(=C/c2cccnc2)SC(=S)N1c1ccccc1 8.11%, O=C1/C(=C/c2cccs2)SC(=S)N1c1ccccc1 -6.53%, Cc1cccc(N2C(=O)/C(=C/c3cccnc3)SC2=S)c1 -1.54%, Cc1ccc(/C=C2\SC(=S)N(c3cccnc3)C2=O)cc1 21.1%, Cc1ccc(/C=C2\SC(=S)N(Cc3ccccc3)C2=O)o1 29.5%, O=C(O)c1ccc(/C=C2/SC(=S)N(Cc3ccccc3)C2=O)cc1 -0.52%, Cc1nn(C)c(C(=O)NNC(=S)Nc2ccc(F)cc2)c1[N+](=O)[O-] -3.65%, CCn1cnc2cc(NC(=O)c3ccc(C)cc3)ccc21 -2%, COCCn1c(SCC(=O)N2CCCc3ccccc32)nc2cccnc21 -1.26%, C/C(=N\S(=O)(=O)c1ccc(C)cc1)NC(=S)Nc1ccccc1 -0.88%, Cc1ccsc1C(=O)OCC(=O)Nc1cccc(S(=O)(=O)N2CCOCC2)c1 2.2%, Cc1cc(C(=O)OC(C)C(=O)NC2CCCCC2C)c2ccccc2n1 (stereo unspecified) -2.6%, Cc1ccc(C)c(Nc2nc(-c3ccncc3)nc3ccccc23)c1 -7.92%, O=C(OCc1ccccn1)c1ccc(COc2ccc3ccccc3c2)o1 14.9%, N#CC(C(=O)NCCc1ccccc1)c1nc2ccccc2nc1N1CCOCC1 (stereo unspecified) -2.43%, CCCCCCNC(=O)C(C#N)c1nc2ccccc2nc1N1CCOCC1 (stereo unspecified) 5.51%, Cc1nn(-c2ccccc2)c2sc(C(=O)N3CCCCC3)cc12 -2.58%, CCCCN1C(=O)C(=O)N(CC(=O)c2ccc[nH]2)C1=O 5.74%, CCOC(=O)N1CCC(n2c(SCC(=O)Nc3nccs3)nc3ccsc3c2=O)CC1 -7.21% and 20.2%, COc1ccc(NC(=S)NCc2cccs2)cc1 0.47%, COC(=O)c1[nH]c2ccccc2c1NC(=O)CN1CCN(Cc2ccc3c(c2)OCO3)CC1 -1.82%, CCN(CC(=O)Nc1c(C(=O)OC)[nH]c2ccc(Cl)cc12)c1ccc2c(c1)OCO2 0.99%, COc1ccc(OCCN(C)C(=O)c2cccc(S(=O)(=O)N(C)c3ccccc3)c2)cc1 -4.53%, O=C(O)c1ccc(N2C(=O)/C(=C/C=C/c3ccccc3)SC2=S)cc1 7.15%, O=C1S/C(=C\c2cccs2)C(=O)N1c1ccc(O)cc1 -10.4%, CN(C)c1ccc(/C=C/C=C2/SC(=S)N(c3ccccc3)C2=O)cc1 19.3%, Cn1cccc1/C=C1\SC(=O)N(c2ccc(O)cc2)C1=O 4.46%
